# High-throughput results (PubChem)
# The list is not random: actives were taken first. Their share in the collection is about 1.6%.
# HTR5A ag – HTR5A agonists in luminescence cell assay, primary screen, counter-screen for OPRM1-OPRD1 heterodimer agonist project, full-deck HTS; cell-based; activation, % at 9.3 µM; hit rate 0.61% among 340,000; AID 504692, 2011; in the data active = activation mostly above about 9.5%, no sharp cut-off; inactive = mostly below about 7.6%;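 note: 0% = cells with vehicle only and 100% = reference agonist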
# MOR-DOR ag-1 – agonists of OPRM1-OPRD1 heterodimerization, primary screen, cell-based, luminescence; cells; hit rate 0.3% among 340,000; Mu-type opioid receptor (Homo sapiens) + Delta-type opioid receptor (Homo sapiens), …; activation, % at 9.3 µM;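 note: 0% = vehicle-treated cells and 100% = reference agonist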
# HTR5A inv ctr – HTR5A inverse agonists in luminescence cell assay, primary screen, counter-screen for OPRM1-OPRD1 heterodimer inverse agonist project, full-deck HTS; 5-hydroxytryptamine receptor 5A (Homo sapiens), P47898; HTR5A cell line, inverse agonism; inhibition, % at 9.3 µM; hit rate 0.083% among 340,000; AID 504634, 2011; in the data active = inhibition mostly above about 23%, no sharp cut-off; inactive = mostly below about 18%;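 note: 0% = cells with DMSO and 100% = no-cell wells with DMSO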
# MOR-DOR inv ag – inverse agonists of MOR-DOR heterodimerization, primary screen, cell-based, luminescence | cell-based MOR-DOR heterodimer luminescence, inverse agonism | inhibition, % at 9.3 µM | hit rate 0.21% among 340,000 | AID 504357, 2011; in the data active = inhibition above about 22%, passing the limit was not always enough;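 note: 0% = cells with DMSO and 100% = wells without cells with DMSO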
# HTR2A ag – mouse Htr2a agonists via beta-arrestin recruitment, primary screen, cell-based, luminescence; 5-hydroxytryptamine receptor 2A (Mus musculus), P35363; CHO-K1 mHTR2A beta-arrestin complementation; percent of 30 µM serotonin response; activation, % at 7.6 µM; hit rate 0.66% among 360,000;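 active = activation above a run cutoff, the mean activation of all tested compounds plus 3 SD, cut at about 14% in these data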;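 note: 0% = plate median of compound wells and 100% = 30 µM serotonin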
# Target sequence (P35363 whole entry, looked up): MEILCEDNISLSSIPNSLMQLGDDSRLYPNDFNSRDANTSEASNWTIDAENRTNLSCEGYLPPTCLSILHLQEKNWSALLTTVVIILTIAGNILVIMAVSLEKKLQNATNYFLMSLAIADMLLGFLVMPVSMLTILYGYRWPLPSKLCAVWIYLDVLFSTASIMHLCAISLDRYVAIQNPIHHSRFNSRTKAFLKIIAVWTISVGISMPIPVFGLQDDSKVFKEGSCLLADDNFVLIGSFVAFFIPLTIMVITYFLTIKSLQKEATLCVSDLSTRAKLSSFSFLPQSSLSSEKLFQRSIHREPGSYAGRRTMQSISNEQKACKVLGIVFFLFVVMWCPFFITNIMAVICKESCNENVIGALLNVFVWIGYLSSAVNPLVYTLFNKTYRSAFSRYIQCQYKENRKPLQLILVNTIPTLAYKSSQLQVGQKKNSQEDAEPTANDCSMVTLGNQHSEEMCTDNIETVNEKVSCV
# MOR-DOR ag-2 – OPRM1-OPRD1 heterodimerization promoters, counter-screen for HTR5A agonist project, cell-based, luminescence; shares compounds with HTR5A ag; U2OS counter-screen cells, complementation luminescence, 3 h; activation, % at 9.3 µM; hit rate 13% among 800
# HTR5A ag confirm – HTR5A agonists, retest of hits, confirmation, cell-based, luminescence. AID 504915, 2011. activation, % at 9.3 µM. shares compounds with HTR5A ag. hit rate 17% among 800. HTR5A agonist cell assay; in the data active = activation above about 17%;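 note: 0% = cells with vehicle only and 100% = full reference agonist response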
# * marks the source's active call; other numbers are inactive results; . = no result shown. Cut-off read from the data, not from the text of the source, unless noted: active = activation above about 18%; inactive = the rest.
SMILES,HTR5A ag,MOR-DOR ag-1,HTR5A inv ctr,MOR-DOR inv ag,HTR2A ag,MOR-DOR ag-2,HTR5A ag confirm
COc1cc(C(=O)NCC(=O)N/N=C/c2ccc(OC(=O)c3ccco3)cc2)cc(OC)c1OC,22*,-2,-9,11,-1,1,4
C#CC1(O)CCC2C3CCc4cc(O)cc(C)c4C3CCC21C (stereo not drawn),-3,-3,11,15,-2,.,.
CCOC(=O)C1(C)CCCN(C(=O)c2cccc3ccccc23)C1 (stereo not drawn),.,.,.,.,8,.,.
Cn1c(=O)cc(SCC(=O)N2CCN(Cc3ccc4c(c3)OCO4)CC2)c2ccccc21,18*,-3,3,17,-3,2,-2
NC(=O)C1=C(N=C2CCCCC2)CCCC1,18*,-3,-69,15,-2,0,6
COC(=O)CCC(=O)OC1(C)C(=O)C2=CN(CCc3c[nH]c4ccccc34)C(c3ccc(OC)cc3)=CC2=C(Br)C1=O (stereo not drawn),38*,5,-98,-27,2,86*,2
CC(NC(=O)c1ccco1)c1ccc2c(c1)OCCO2 (stereo not drawn),15*,0,-14,0,2,2,-3
CCOC(=O)C1=C(COC(=O)/C=C/c2ccco2)NC(=O)NC1C (stereo not drawn),16*,4,3,-23,6,4,0
COc1ccc(-c2c(-c3ccsc3)oc(=O)c3cc(OC)c(OC)cc23)cc1,23*,1,-61,-6,4,3,1
O=C(/C=C/c1cccc(F)c1)OCC(=O)N1CCc2ccccc21,18*,1,-46,-5,-1,1,-1
CCC(C(=O)Nc1ncn[nH]1)(C(F)(F)F)C(F)(F)F,18*,-1,-12,4,1,0,1
CC(C)(C)NC(=O)NC(=O)COC(=O)COc1ccc2c(c1)CCC2,20*,6,-54,-36,4,10,4
O=C(O)c1ccc2c(c1)N(Cc1ccccc1F)C(=O)c1ccccc1S2=O (stereo not drawn),16*,-2,-45,9,1,0,-2
COc1ccccc1N(C)S(=O)(=O)c1ccc(C(=O)NCCCN2CCCC2=O)cc1,.,.,.,.,-4,.,.
COCc1cccc(-c2csc(C(C)(O)c3cccc(OC)c3)n2)c1 (stereo not drawn),.,.,.,.,1,.,.
CC(=O)C1=C(C)NC(C)=C(C(C)=O)C1c1ccc(-c2ccccc2Cl)o1,23*,-1,-56,4,-7,1,2
O=C1C=C(OCCCl)CC(c2cccc(Cl)c2)O1 (stereo not drawn),.,.,.,.,0,.,.
CC1(C(=O)O)CCN1C(=O)c1cccc(OC(F)(F)F)c1 (stereo not drawn),.,.,.,.,0,.,.
Oc1c(N=NC(=S)Nc2ccccc2F)c2ccccc2n1Cc1ccccc1F,0,-3,1,15,1,.,.
Cc1ccc(S(=O)(=O)N2CCCOC2CNC(=O)C(=O)NCCc2c[nH]c3ccccc23)cc1 (stereo not drawn),30*,2,-91,-12,12,3,26*
C[C@H](CO)N1C[C@H](C)[C@H](CN(C)S(=O)(=O)c2cccc(C#N)c2)OCc2cnnn2CCCC1=O,.,.,.,.,4,.,.
CCOc1ccc2nc(NC3=NC(c4ccc(OC)cc4)CC(=O)N3)nc(C)c2c1 (stereo not drawn),6,13,-25,-77,3,.,.
NC(=O)C1CCN(Cc2nc(-c3ccccc3)no2)CC1,17*,-2,-47,8,2,0,-1
CCc1ccc(-c2cc(C(=O)Nc3ccc(S(=O)(=O)NC(C)=O)cc3)c3ccccc3n2)cc1,21*,-2,-51,12,14,10,-3
COc1ccc(Cl)cc1N1C(=O)/C(=C/c2sccc2C)N=C1SCC(=O)NC1CC1,.,.,.,.,-5,.,.
SMILES,HTR5A ag,MOR-DOR ag-1,HTR5A inv ctr,MOR-DOR inv ag,HTR2A ag,MOR-DOR ag-2,HTR5A ag confirm
O=C(Nc1ccc(F)cc1)C(CCc1ccccc1)N1CCN(c2cccc(C(F)(F)F)n2)CC1 (stereo not drawn),.,.,.,.,0,.,.
COC(=O)CCCn1cc(CN2CC(N3CCN(C4CCN(C)CC4)CC3)CS2(=O)=O)nn1 (stereo not drawn),.,.,.,.,1,.,.
CC1(C(=O)NS(=O)(=O)C2CC2)CCN(C(=O)c2ccccc2C(F)(F)F)C1 (stereo not drawn),.,.,.,.,0,.,.
CC[C@@]12C(=O)N(c3cccc(F)c3)C(=O)N1[C@H](c1ccc(Cl)cc1)[C@@H]1C(=O)N(C3CCCCC3)C(=O)[C@@H]12,15*,8,-10,-47,6,19*,11
COc1ccc(OCCC(=O)Nc2cc3c(cc2C(=O)O)OCCCO3)cc1,15*,0,-72,2,0,-1,-1
COc1ccc(S(=O)(=O)Nc2ccccc2C(=O)N2CCCC2)cc1OC,7,0,-21,1,2,.,.
CCCc1cc(=O)n2nc(N3CCC(C(=O)Nc4cccc(C(C)=O)c4)CC3)sc2n1,17*,-2,8,11,9,18,0
N#CCCN(Cc1ccccc1)C(CCc1ccccc1)C(=O)NC1CCCCC1 (stereo not drawn),.,.,.,.,-6,.,.
CCOC(=O)c1c(C)[nH]c(O)c1C=Nc1ccc(C(F)(F)F)cc1,-2,13,-50,-65,0,.,.
CS(=O)(=O)c1ccc(NC(=O)C2CCCN(C(=O)c3ccc(Cl)cc3)C2)cc1 (stereo not drawn),19*,-2,-47,6,3,6,4
COc1ccc(C2=Nc3ccccc3N(C(=O)c3cccnc3)C2C(=O)NC2CCCC2)cc1 (stereo not drawn),.,.,.,.,1,.,.
O=C(CN1CCCCC1)n1c2ccccc2c2ccccc21,24*,2,-63,-12,1,13,4
O=C(NCCc1cnc[nH]1)Nc1cccc(C(F)(F)F)c1,17*,2,-21,-11,-4,0,12
CC(=O)CCn1cnc([N+](=O)[O-])n1,15*,-2,1,9,-1,60*,-1
O=C(NCCN1CCC(n2c(=O)[nH]c3ccccc32)CC1)c1ccc(F)c(F)c1,.,.,.,.,-5,.,.
O=C(Nc1ccccc1)c1cc(C2CCCCN2C(=O)CCc2ccccc2)on1 (stereo not drawn),.,.,.,.,-1,.,.
COc1ccc(Cl)cc1N(CC(=O)NCCSc1ccccn1)S(=O)(=O)c1ccccc1,16*,1,-49,-8,-4,1,18*
